# Bioassay records (PubChem BioAssay)
# An excerpt weighted towards active compounds, which were near 3.8% of everything screened.
# HT1080NT lethal: kills 2HG-producing HT-1080-NT fibrosarcoma cells; 360,000 tested, 1.6% active; AID 686970; Potency, µM (top dose mostly 46.1 µM), for the others: at the highest dose activity, negative = less viability, most hits filed as cytotoxic; HT-1080-NT fibrosarcoma viability, CellTiter-Glo ATP luminescence, 48 h;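 note: NT is the 2HG producing partner of a matched IDH1 knockdown line; 0% = DMSO-treated cells and -100% = media-only wells without cells; nearly all actives have a fitted effect of over 55% in size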
#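 HT-1080-NT fibrosarcoma cells (2HG-overproducing), 750 cells/well in RPMI with 5% FBS, dosed after 2 h and incubated 48 h at 37C. CellTiter-Glo luminescence normalized to DMSO and no-cell wells; concentration-response curves fitted and classed.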
# TGFb SMAD3 inh: TGF-b pathway inhibition. Potency, µM (top dose mostly 46.1 µM), for inactives: at the highest dose activity, negative = inhibition, usual class: inhibitors. AID 588855. HepG2 CAGA-GFP TGF-b/SMAD3 reporter, GFP fluorescence, 18 h; TGF-beta stimulated, 500 pg/mL final. 410,000 tested, 1.2% active; note: % is set by controls: 0 for no effect and ±100 for the full control effect; nearly all actives have a fitted effect of over 65% in size
#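 Inhibition was scored as loss of TGF-beta-induced (500 pg/mL final, 18 hours, 37 degrees C) GFP in HEPG2 cells carrying a CAGA-GFP reporter, in DMEM with 1% FBS. Well GFP was summed per cell; Activity was normalised to unstimulated and stimulated DMSO wells, then concentration-response fitting.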
# HepG2 tox: counter-screen for TGF-b inhibitors: cytotoxicity in HepG2 cells. HepG2 CAGA-GFP viability, ATP luminescence, 18 h. Potency, µM (doses to about 46.1 µM), inactives show at the top dose activity change, negative = cytotoxicity, hits mostly cytotoxic. 410,000 tested, 0.76% active. AID 588856
#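 HepG2 CAGA-GFP cells (1000/well, DMEM with 1% FBS) received compound, then TGF-beta at 500 pg/mL final, and were incubated 18 hours at 37 degrees C. Viability was read by CellTiter-Glo luminescence. Media-only wells were set as complete cell-killing and DMSO as no toxicity.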
# ATXN2 expr inh: reduces ATXN2 reporter expression in HEK-293 cells; AID 1745845; Potency, µM (series often up to 57 µM), for inactives: at the top dose activity change, negative = inhibition, actives largely listed as inhibitors; HEK-293 ATXN2-luciferase reporter, luminescence, 24 h; 360,000 tested, 0.72% active; note: % is set by controls: 0 for no effect and ±100 for the full control effect; nearly all actives have a fitted effect of over 55% in size
#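 qHTS (up to 57 uM final) was run with 24 h compound exposure of reporter cells at 37 °C. Each well was multiplexed: SteadyGlo luminescence measured ATXN2-luciferase expression after a fluorogenic Gly-Phe-AFC viability readout (25 uM final).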
# ATXN viability: reduces viability in counter-screen for ATXN expression inhibitors | Potency, µM (doses to about 56.7 µM), usual class: cytotoxic | 400,000 tested, 0.49% active | S2 cells (HEK-293 line with an ATXN2-luciferase reporter) viability, CellTiter-Fluor protease fluorescence, 24 h; note: nearly all actives have a fitted effect of over 40% in size
# HT1080 IDH1KD tx: HT-1080 IDH1 knockdown cell toxicity (counter line) | Potency, µM (titrated, usually from 46.1 µM), without a hit: at the top dose activity, negative = toxicity, usual class: cytotoxic | AID 686971 | 360,000 tested, 2% active | HT-1080 IDH1 knockdown viability, ATP luminescence, 48 h;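 note: 0% = DMSO wells and -100% = cell-free medium wells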
#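 Knockdown cells (IDH1KD HT-1080) received compounds 2 h after plating at 750 cells/well and were kept 48 h at 37 °C in 5% FBS RPMI. A CellTiter-Glo luminescence read gave % activity for curve fitting.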
# Active calls of the source: *; i = inactive; ? = inconclusive; . = not tested or not shown; ! = a repeat was not active. Calls come from the whole dose curve; as a rule, active = well fitted curve in the direction sought with a large enough effect; inconclusive = small, poorly fitted or top-dose-only effect, or another doubt; inactive = no such curve, though single readings can be large; an effect the other way counts as inactive or inconclusive. Potency is the fitted concentration of half-maximal effect.
SMILES,HT1080NT lethal,TGFb SMAD3 inh,HepG2 tox,ATXN2 expr inh,ATXN viability,HT1080 IDH1KD tx
COc1ccc(NC(=O)c2c(NC(=O)C(F)(F)F)sc3c2CCCCC3)cc1,.,?,-23%,-4%,i,.
Cc1cc(NC(=O)C2CCCC2)n(-c2nc3ccccc3[nH]2)n1,7.9µM*,-1%,-23%,-33%,i,4µM*
O=C1NC(=O)C(Cc2ccccc2)(C2CCN(Cc3cccn3-c3cccnc3)CC2)N1 (stereo not drawn),.,.,.,.,i,.
COC(=O)c1ccccc1NC(=O)C1=CC(c2ccc(C)cc2)=NS(=O)(=O)N1C,.,-33%,-19%,1%,i,.
COc1ccc(-c2nc3ccc(C)cn3c2NCc2ccccc2)cc1SC1CCCCC1,?,20µM*,-81%,-9%,16µM*,?
CS(=O)(=O)c1ccc(C(=O)OCC(=O)NC23CC4CC(CC(C4)C2)C3)cc1[N+](=O)[O-],?,?,-99%,?,?,-22%
OC(C1=C/C(=C\c2ccncc2)c2ccccc21)c1ccncc1 (stereo not drawn),.,?,-37%,.,.,.
CCCCCCCCNC(=S)NCCN1CCCCC1,-27%,?,-23%,.,25µM*,-3%
COc1ccc(NC(=O)Nc2nc3c(s2)CCCC3)cc1,5%,0%,-7%,51%,?,11%
CN(C(=O)COC(=O)c1cccc(Cl)c1)C1CCS(=O)(=O)C1 (stereo not drawn),-2%,22%,-1%,.,i,0%
CCC/C=C1/CCCOC(C(=O)NCC2CC2)(C(F)(F)F)C1 (stereo not drawn),.,-15%,-1%,.,.,.
COc1ccc(-c2cc(C(F)(F)F)nc(SCC(=O)NCC(C)C)n2)cc1OC,.,23%,11%,.,.,.
Cc1ccccc1NC(=S)N(Cc1ccccn1)Cc1ccccc1Cl,-2%,?,-24%,?,?,0%
CCCN(CCC)S(=O)(=O)c1ccc(Cl)c([N+](=O)[O-])c1,?,?,-23%,?,24µM*,23µM*
COc1cc(-c2coc3c(C(=O)NCc4ccncc4)cccc23)ccc1O,-8%,0%,-22%,-7%,?,-12%
Cc1cnc(C)c(-c2ccc(F)c3c2OC(CNC(=O)Cc2c(F)cccc2F)C3)n1 (stereo not drawn),.,.,.,.,i,.
OCC1OC(n2cnc3c(NCCc4ccccc4)ncnc32)C(O)C1O (stereo not drawn),2.1µM*,-17%,-42%,35%,i,?
CC[C@H](C)[C@@H]1NC(=O)[C@@H](CC(C)C)NC(=O)[C@H](C(C)C)NC(=O)[C@H]2CSSC[C@H](NC1=O)C(=O)N2,0.46µM*,1.3µM*,1.1µM*,0.79µM*,?,0.52µM*
O=C1NC(c2ccccc2)=C(c2ccc3ccccc3n2)C(c2ccccc2)N1 (stereo not drawn),-10%,?,-34%,-17%,i,-14%
COc1ccc(C(=O)NCC2Cc3cc(C)cc(-c4cc(C(C)=O)ccc4F)c3O2)c(OC)c1OC (stereo not drawn),.,.,.,.,i,.
Cc1ccc(-n2ncc3c(NCCCN(C)C)ncnc32)cc1Cl,.,?,13µM*,?,.,.
COc1ccc(/C(C)=N/Nc2ncc(Cl)cc2Cl)c(O)c1,4.6µM*,-26%,-36%,-10%,i,?
CCOC(=O)Cc1csc(NC(=O)Nc2ccc(C)cc2)n1,7.3µM*,-8%,-7%,11%,i,-10%
CC1(Cc2ccccc2OC(F)(F)F)C(=O)Nc2ccc(OC(F)(F)F)cc21 (stereo not drawn),?,?,-106%,?,?,21µM*
COc1ccccc1CCc1nc2ccccc2n1C1CCN(C(=O)c2cn3ccsc3n2)CC1,.,.,.,.,i,.
SMILES,HT1080NT lethal,TGFb SMAD3 inh,HepG2 tox,ATXN2 expr inh,ATXN viability,HT1080 IDH1KD tx
CCOC(=O)c1ccc(N2C(=O)c3n[nH]c(-c4cccs4)c3C2c2ccc(CC)cc2)cc1 (stereo not drawn),.,0.89µM*,-89%,.,.,.
CCOCc1cc(CN2CCN(c3ccccc3OC)CC2)c(O)c2ncccc12,.,.,1.6µM*,.,.,.
N/C(=N\N=C/c1ccc(Br)cc1)N/N=C\c1ccc(Br)cc1,?,?,11µM*,-3%,i,?
COc1ccc(CNC(=O)c2cc3c(-c4ccc(Cl)cc4)nn(C)c3s2)cc1,.,-22%,-9%,.,.,.
Cc1cccc(CNC(=O)c2cnn(-c3nccc(-c4cc(C)sc4C)n3)c2C)n1,.,.,.,.,i,.
COC(=O)CN1CC(=O)c2ccccc2S1(=O)=O,.,3%,8%,.,.,.
CCn1cc(C(=O)NCc2cccc(F)c2)c(=O)c2cc(F)c(N3CCN(C(=O)c4ccco4)CC3)cc21,13µM*,1%,1%,35µM*,?,23µM*
COc1ccc(S(=O)(=O)Nc2ccc(O)c3ccccc23)cc1,-1%,?,-100%,?,20µM*,-21%
NC(=O)c1ccc[n+]([C@@H]2O[C@H](COP(=O)([O-])OP(=O)(O)OC[C@H]3O[C@@H](n4cnc5c(N)ncnc54)[C@H](O)[C@@H]3O)[C@@H](O)[C@H]2O)c1,.,.,.,.,i,.
CC(=O)NC(c1cccs1)c1cc(F)c2cccnc2c1O (stereo not drawn),.,?,-49%,?,4µM*,.
COc1cccc(N2CCN(c3ncnc4c3[nH]c3ccc(F)cc34)CC2C)c1 (stereo not drawn),6.5µM*,?,-70%,3.5µM*,10µM*,7.3µM*
O=C(C=Cc1cccnc1)c1ccccc1,?,20µM*,-37%,?,.,18µM*
Sc1oc(-c2ccccc2)cc1C=Nc1ccccc1,7.9µM*,?,-3%,36%,?,11µM*
CC1CCN(S(=O)(=O)c2ccc3nc(Nc4ccc(C#N)cc4)ccc3c2)CC1,.,10µM*,-31%,0%,?,.
COc1ccccc1-c1cc(C(=O)N/N=C/c2ccc(C)o2)c2ccccc2n1,-11%,1%,-17%,50%,i,?
CCOC(=O)N1CCN(S(=O)(=O)/C=C/c2ccccc2)CC1,-2%,-17%,-14%,.,.,-14%
Cc1ccc(C(=O)n2c3ccccc3c3ccccc32)cc1,?,-9%,-7%,-4%,i,6.5µM*
COc1ccc(NC(=S)Nc2nc(CC(=O)Nc3ccccc3OC)cs2)cc1,3.5µM*,?,-30%,-7%,i,5µM*
